HttQ103 aggreg: mutant huntingtin aggregation inhibition; PC12 HttQ103-GFP aggregates, Acumen cytometry, 40 h; Potency, µM (series often up to 46.1 µM), usual class: inhibitors; 1.1% of 220,000 active; AID 1688; note: nearly all actives have a fitted effect of over 60% in size
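PC12/HTTQ103-GFP, ecdysone-inducible; teb 100 nM; cpd qHTS titration; GFP aggregates read on laser cytometer, Ex 488/Em 500-530 nm.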
Epigenetic reg: regulators of epigenetic silencing causing reporter derepression in mouse cells. Potency, µM (series often up to 53.9 µM), usual class: activators. murine LDR cells, GFP reporter derepression, 30 h. 0.2% of 280,000 active; note: nearly all actives have a fitted effect of over 60% in size
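In this reporter-derepression format, murine cells bearing a silenced integrated CMV-GFP locus incubate with test compound (30 h, 37 C), then are washed and imaged; fluorescent objects of 20–120 um count as induced cells.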
PINK1 modulator: PINK1 expression modulation | PINK1 immunofluorescence, high-content cytometry, 24 h | Potency, µM (top dose mostly 76.6 µM), usual class: activators | 0.2% of 410,000 active; active = well fitted activation curve with a large enough effect; inconclusive = small, poorly fitted or top-dose-only effect; cell line not stated here; note: nearly all actives have a fitted effect of over 65% in size
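PINK1 protein level read as immunofluorescence by microplate cytometer in a fixed, stained stable cell line after 24 h exposure to five compound concentrations, with CCCP as control.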
HTT cytoprotect: cytoprotection in Huntington HTT-Q103 PC12 cell model; PC12 HTT-Q103 induced, cytoprotection, ATP luminescence, 40 h; Potency, µM (titrated, usually from 56.4 µM), usual class: activators; 0.14% of 230,000 active; AID 1471; note: nearly all actives have a fitted effect of over 45% in size
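Rat PC12, Q103 Htt exon1-GFP fusion, ecdysone promoter; tebufenozide inducer 100 nM final; compound titration; qHTS, 1500 cells/well; ATPlite luminescent read.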
A number is an active result; – = inactive; ? = inconclusive; · = not tested or not shown; ! = a repeat was not active; [ ] = dose if it differs, or a comment. Only a selection was taken, and hits are over-represented in it overall. Unless noted, calls come from the whole dose curve; as a rule, active = well fitted curve in the direction sought with a large enough effect; inconclusive = small, poorly fitted or top-dose-only effect, or another doubt; inactive = no such curve, though single readings can be large; an effect the other way counts as inactive or inconclusive.

SMILES | HttQ103 aggreg | Epigenetic reg | PINK1 modulator | HTT cytoprotect
Cn1cccc1/C=C(\C#N)c1ccccc1 | – | – | – | –
COc1ccccc1C(=O)Nc1nc(-c2ccc(S(=O)(=O)N3CCOCC3)cc2)cs1 | 2.51µM | – | – | –
O=C(CCCc1cccs1)Nc1nc2c(s1)CCCC2 | 0.028µM | – | – | ·
Cc1cccc(C)c1NC1=NC2(CCCCC2)N=C(N)N1 | · | – | · | 0.63µM
CC(=O)Nc1ccccc1OCC(=O)NCC(F)(F)F | – | – | – | –
CCCN(CCC)C(=O)c1c(C)[nH]c(C(=O)OCC)c1C | – | – | · | –
CCN(CC)CCOC(=O)c1ccc(Nc2c3c(nc4ccccc24)CCC3)cc1 | · | – | – | ·
CC1=NN(c2ccccc2)C(=O)/C1=C\c1ccc(Br)s1 | 0.708µM | – | – | –[10 µM]
COc1ccc(Nc2nc3ccccc3nc2NS(=O)(=O)c2ccc(NC(C)=O)cc2)cc1 | –[9.22 µM] | – | – | –[10 µM]
O=[N+]([O-])c1ccc(O)c(N=Cc2sc3ccccc3c2O)c1 | 7.94µM | – | – | ·
CC(C)(C)c1ccc(-c2nnc(SCCC#N)n2C2CCCC2)cc1 | 11.2µM | – | – | –[1.9 µM]
CCC1(C2CCN(Cc3ccoc3)CC2)NC(=O)N(CC2COc3ccccc3O2)C1=O (centres undefined) | · | · | – | ·
NC(=O)CCC(NS(=O)(=O)c1ccc(Cl)cc1)C(=O)NCc1ccc(Cl)cc1 (centres undefined) | ? | – | – | –[10 µM]
O=C(CSc1cn(CCNC(=O)c2ccccc2)c2ccccc12)NCC1CCCO1 (centres undefined) | · | · | – | ·
CC1(c2nnc(Cc3ccccc3)o2)CC(c2ccccc2[N+](=O)[O-])=NO1 (centres undefined) | · | · | – | ·
CC(=O)NC1=C(Nc2ccc(N(C)C)cc2)C(=O)c2ccccc2C1=O | · | · | – | ·
CCCSc1nsc(NC(=O)CC)n1 | –[9.22 µM] | – | – | –[10 µM]
Nc1[nH]n2c(=O)cc(-c3ccccc3)nc2c1N=Nc1ccc(S(N)(=O)=O)cc1 | –[9.22 µM] | – | – | –[10 µM]
CC1CCC2(CC1)NC(=O)N(NC(=O)C1CCN(C(=O)c3ccc(Cl)cc3)CC1)C2=O (centres undefined) | · | · | – | ·
O=C(NCCc1ccccc1)c1ccc2c(c1)CCN2S(=O)(=O)c1ccc(Cl)cc1 | · | – | – | ·
CN(Cc1cnn(C)c1)C(=O)C1CCC(=O)N(Cc2cccc(F)c2)C1 (centres undefined) | · | · | – | ·
O=C(Nc1ccc([N+](=O)[O-])cc1)Nc1ccc([N+](=O)[O-])cc1 | – | · | · | –
CC(NC(=O)/C(=C/c1ccc(OC(F)F)cc1)c1ccccc1)c1ccccc1 (centres undefined) | ? | – | 45µM | –[10 µM]
COc1ccccc1NC(=O)CSc1c2c(nc3ccccc13)CCC2 | 35.5µM | – | – | –[10 µM]
COc1cccc2c1C(=O)c1c(O)c3c(c(O)c1C2=O)C[C@@](O)(C(C)=O)C[C@@H]3O[C@H]1C[C@H](N)[C@H](O)[C@H](C)O1 | 2.24µM! | – | – | –
SMILES | HttQ103 aggreg | Epigenetic reg | PINK1 modulator | HTT cytoprotect
CCOC(=O)c1ccc(-c2ccc(/C=C(\C#N)C(=O)Nc3ccc(C)cc3OC)o2)cc1 | · | – | – | ·
c1cc2c(cc1-c1cnc3n1CCC3)OCCO2 | 25.1µM | – | · | –
CC1CCN(CC(=O)NCc2ccccc2)CC1 | 2.51µM | – | – | –[0.074 µM]
COC(=O)C1=C(C)N(Cc2ccco2)C(=O)N[C@@H]1c1ccccc1 | – | – | – | ·
N#CC(c1ccccc1)c1ccc2c(C(F)(F)F)cc(C(F)(F)F)nc2n1 (centres undefined) | 22µM | – | ? | –
C=CCn1c(NCCO)nc2c1c(=O)n(C)c(=O)n2C | 25µM | – | – | –[10 µM]
COc1cccc2c1C(=O)c1c(O)c3c(c(O)c1C2=O)C[C@@](O)(C(=O)CO)C[C@@H]3O[C@H]1C[C@H](N)[C@@H](O)[C@H](C)O1 | · | · | – | ·
Cc1ccc(OCC(=O)NC(=S)Nc2ccccn2)c(Br)c1 | · | · | – | ·
Cc1cc(N2CCN(C/C=C/c3ccccc3)CC2)n2ncnc2n1 | 3.5µM | – | · | ?
Cc1ccccc1Cn1ccc(=NCc2ccccc2)cc1 | 17.8µM | – | – | ·
Cc1cccc(C(=O)NNC2=C(C(=O)C(F)(F)F)CCC2)c1O | ? | – | 16µM | –
CCN(CC)CCN(C(=O)c1ccc2c(c1)CCCC2)c1nc2c(C)cccc2s1 | · | · | 45µM | ·
Cc1ccc2c(c1)CCCN2C(=O)c1cnn2c1NC(=C1CC1)C=C2C(F)F | · | · | – | ·
CN1CCN(c2nc3ccccc3nc2C(C#N)C(=O)OC2CCCCC2)CC1 (centres undefined) | 13µM | – | – | –
O=C(C1CCCN(S(=O)(=O)c2cccc3nonc23)C1)N1CCC(Cc2ccccc2)CC1 (centres undefined) | 35µM | – | – | –
CC(C(=O)NCC(=O)Nc1ccc(F)c(F)c1F)N1CCN(c2ccc(O)cc2)CC1 (centres undefined) | · | · | – | ·
Cc1csc(NC(=O)CSc2nc3ccccc3s2)n1 | – | – | – | –[10 µM]
CS(=O)(=O)N(CCC#N)Cc1ccc(/C=C2\C(=O)Nc3ccccc32)o1 | 11.2µM | – | – | –
CN(C)C(=O)CSc1nnc(-c2ccc(F)cc2)c2ccccc12 | –[9.22 µM] | – | – | –[10 µM]
CCOc1nc2c(c(-c3cccs3)c1C#N)Cc1ccccc1-2 | –[9.22 µM] | – | – | –[10 µM]
CCc1ccc(NC(=O)CSc2nc3ccccc3c(=O)n2CCCN2CCC(C)CC2)cc1 | 22.4µM | – | – | –
COCCN1C=C(C(=O)OC)C(c2cc3c(cc2Br)OCO3)C(C(=O)OC)=C1 | – | – | 3.98µM | –
CCSc1nc(-c2ccccc2)nc(C(Cl)Cl)n1 | 10µM | – | – | –[1.9 µM]
O=C(NC(NNc1ccc([N+](=O)[O-])cc1)(C(F)(F)F)C(F)(F)F)c1ccc(F)cc1 | – | – | 44.7µM | –[10 µM]
CC1=[N+](C)c2c(ccc3cccnc23)C1(C)C | –[9.22 µM] | ? | 12.6µM | –[10 µM]
SMILES | HttQ103 aggreg | Epigenetic reg | PINK1 modulator | HTT cytoprotect
N=c1n(Cc2ccc(Cl)cc2)c2ccccc2n1CC(O)COc1ccccc1 (centres undefined) | 14µM | – | – | –[10 µM]
CCCSc1ncc(Cl)c(C(=O)Nc2sc3c(c2C(=O)NCC)CCCC3)n1 | · | 4.47µM | – | ·
COc1cc(CN2CCCC(n3cc(C(=O)N4CCCCC4)nn3)C2)cc(OC)c1 (centres undefined) | · | · | – | ·
O=C1c2ccc(Oc3ccc4c(c3)C(=O)N(CCCO)C4=O)cc2C(=O)N1CCCO | 5.6µM | – | – | –
O=C1C(=Cc2cccn2-c2ccc(O)cc2)C(=O)c2ccccc21 | – | 22µM | ? | –
CCCCCCCCCc1nc2sc3c(c2c(=O)n1NC(=O)c1ccccc1[N+](=O)[O-])CC(C)(C)OC3 | – | – | ? | –[10 µM]
COc1ccccc1N1CCN(CCCNc2cc(=O)n(C)c(=O)n2C)CC1 | – | – | – | 31.6µM!
S=C(NCc1ccccc1)Nc1cccc2cnccc12 | · | · | – | ·
O=C(CCCCn1c(=O)c2ccccc2n(Cc2ccc(F)cc2)c1=O)NCc1ccco1 | 1µM | – | – | –[10 µM]
CCc1cc2c(=O)c(-c3cscn3)coc2c(CN(C)C)c1O | 11.2µM | – | – | –[10 µM]
Cc1ccc(C(CC(=O)NCCCN(C)C)c2ccc(OC(C)C)cc2)cc1 (centres undefined) | –[9.22 µM] | – | – | –[10 µM]
CCCNC(=O)C1(C)CCN(C(=O)COc2ccc(C(C)(C)C)cc2)C1 (centres undefined) | · | · | – | ·
CC1Cc2ccccc2N1C(=O)CN(C)S(=O)(=O)c1cccc2cccnc12 (centres undefined) | 0.0316µM | – | – | –
